Bioassay records (PubChem)
TRb-SRC2 inh: inhibitors of human thyroid hormone receptor beta-SRC2 interaction; P10828; Potency, µM (top dose mostly 106 µM), for the others: top-dose activity change, negative = inhibition, hits mostly inhibitors; AID 1469; TRbeta-SRC2 peptide binding, fluorescence polarization; receptor liganded with 1 µM T3; 280,000 tested, 0.065% active;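 note: plate controls were bound peptide for no effect and peptide without receptor for full effect; nearly all actives have a fitted effect of over 50% in size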
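A fluorescence polarization screen tested compounds at multiple concentrations against complex formation between 0.6 uM TRb ligand-binding domain and 20 nM Texas Red SRC2 peptide, with 1 uM T3 present; readout after 5 hr.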
APE1 inh: APE1 (human) endonuclease inhibition | P27695 | recombinant APE1, TAMRA/BHQ-2 abasic DNA cleavage fluorescence | Potency, µM (doses to about 65.8 µM), without a hit: at the top dose activity change, negative = inhibition, most hits filed as inhibitors | 350,000 tested, 0.35% active | AID 2517;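 note: plate controls were vehicle for no effect and reference inhibitor for full effect; nearly all actives have a fitted effect of over 55% in size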
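Endonuclease cleavage of a quenched abasic-site DNA duplex (50 nM) by APE1 (0.75 nM) was tracked by TAMRA dequenching. Compounds were preincubated with enzyme 15 min at room temperature; data normalized to buffer-only and DMSO wells plus NSC13755 control.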
WRN helicase inh-1: WRN helicase (human) inhibition. Q14191. WRN helicase unwinding, fluorescent forked duplex, kinetic. Potency, µM (highest dose often 114 µM), inactives show at the top dose activity change, negative = inhibition, hits mostly inhibitors. 360,000 tested, 0.46% active. AID 651768; note: % is set by controls: 0 for no effect and ±100 for the full control effect; nearly all actives have a fitted effect of over 55% in size
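Screening of the MLSMR collection measured strand separation of a quenched forked DNA duplex (100 nM) by 20 nM WRN with 2 mM ATP, all final. Compounds were preincubated with enzyme 15 min at room temperature.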
BLM helicase inh-1: Bloom syndrome helicase (human) inhibition; P54132; recombinant BLM DNA unwinding, fluorescence dequenching; Potency, µM (series often up to 56.1 µM), for the others: at the top dose activity change, negative = inhibition, most hits filed as inhibitors; 350,000 tested, 0.2% active; AID 2528;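 note: plate controls were vehicle for no effect and no enzyme for full effect; nearly all actives have a fitted effect of over 35% in size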
TexasRed fluor: alters Texas Red total fluorescence, flagging assay interference | TRb/SRC2 Texas Red total fluorescence interference | Potency, µM (series often up to 106 µM), for inactives: at the top dose fluorescence change, negative = quenching | 280,000 tested, 0.29% active; active = well fitted curve in either direction with a large enough effect; inconclusive = small, poorly fitted or top-dose-only effect; note: % is set by controls: 0 for no effect and ±100 for the full control effect
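Flags fluorescent or light-absorbing compounds by total fluorescence, S + 2P, at 555 nm excitation and 632 nm emission. Mixture: 20 nM Texas Red SRC2 peptide, 0.6 uM human TRb LBD, 1 uM T3, 5% DMSO; compound exposure 5 h at ambient temperature.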
RECQ1 helicase: inhibitors of human RECQ1 DNA helicase | Potency, µM (doses to about 57.3 µM), without a hit: at the top dose activity, negative = inhibition, hits mostly inhibitors | RECQ1 DNA unwinding, red fluorescence kinetic read | P46063 | 240,000 tested, 0.54% active;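 note: plate controls were vehicle for no effect and no enzyme for full effect; nearly all actives have a fitted effect of over 30% in size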
Target sequence (P46063 whole entry, looked up): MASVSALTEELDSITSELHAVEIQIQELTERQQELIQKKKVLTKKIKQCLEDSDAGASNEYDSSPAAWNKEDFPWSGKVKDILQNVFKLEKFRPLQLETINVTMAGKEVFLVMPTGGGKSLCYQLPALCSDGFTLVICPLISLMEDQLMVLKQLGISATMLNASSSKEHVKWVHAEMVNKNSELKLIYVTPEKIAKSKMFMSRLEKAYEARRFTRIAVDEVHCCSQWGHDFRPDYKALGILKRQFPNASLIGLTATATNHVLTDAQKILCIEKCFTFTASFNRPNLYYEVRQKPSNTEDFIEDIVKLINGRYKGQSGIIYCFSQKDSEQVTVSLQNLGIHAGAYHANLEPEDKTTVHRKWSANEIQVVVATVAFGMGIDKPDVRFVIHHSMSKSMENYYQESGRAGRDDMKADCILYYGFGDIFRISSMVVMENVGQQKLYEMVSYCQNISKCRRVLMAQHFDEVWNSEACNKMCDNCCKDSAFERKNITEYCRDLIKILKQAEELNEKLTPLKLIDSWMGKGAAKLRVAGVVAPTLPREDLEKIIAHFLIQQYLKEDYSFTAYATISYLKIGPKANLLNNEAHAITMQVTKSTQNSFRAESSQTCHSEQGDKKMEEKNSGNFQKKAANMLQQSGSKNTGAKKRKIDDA
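RECQ1T1 50 nM; forked duplex (20 bp + 30-nt ss tails) 200 nM, ATP 2 mM final; pH 8.0, 2 mM MgCl2, 2.5 ug/ml poly(dI-dC); 15 min compound preincubation; discontinuous kinetic read over 2 h at RT.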
WRN helicase inh-2: WRN helicase inhibition, cherry-pick retest | AID 720497 | shares compounds with WRN helicase inh-1 | Potency, µM (titrated, usually from 57.1 µM), for inactives: top-dose activity, negative = inhibition, most hits filed as inhibitors | WRN helicase DNA unwinding, fluorescence kinetic | 610 tested, 63% active; note: nearly all actives have a fitted effect of over 65% in size
TO displacement: counter-screen for WRN helicase inhibitors: DNA binding | shares compounds with WRN helicase inh-1 | thiazole orange DNA binding displacement, fluorescence | Potency, µM (doses to about 57.1 µM), inactives show top-dose activity change, negative = inhibition, actives largely listed as inhibitors | 610 tested, 10% active;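 note: drop in dye fluorescence marks compound binding to DNA; % is set by controls: 0 for no effect and ±100 for the full control effect; nearly all actives have a fitted effect of over 60% in size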
BLM helicase inh-2: blocks human BLM helicase in WRN counterscreen; shares compounds with WRN helicase inh-1; Potency, µM (series often up to 57.1 µM), for the others: at the top dose activity change, negative = inhibition, usual class: inhibitors; 610 tested, 60% active; Recombinant BLM helicase DNA unwinding, red fluorescence; note: nearly all actives have a fitted effect of over 60% in size
Numbers without * were called inactive; i = inactive; ? = inconclusive; · = no result shown; [ ] = remark or other dose. Only some compounds are listed: those with a hit (about 0.91% of all), similar ones and a draw of the others. Unless noted, calls come from the whole dose curve; as a rule, active = well fitted curve in the direction sought with a large enough effect; inconclusive = small, poorly fitted or top-dose-only effect, or another doubt; inactive = no such curve, though single readings can be large; an effect the other way counts as inactive or inconclusive. Potency is the fitted concentration of half-maximal effect.

SMILES | TRb-SRC2 inh | APE1 inh | WRN helicase inh-1 | BLM helicase inh-1 | TexasRed fluor | RECQ1 helicase | WRN helicase inh-2 | TO displacement | BLM helicase inh-2
CCOC(=O)[C@H](Cc1ccc(O)cc1)NC(=O)c1ccccc1 | 0% | -1% | · | 2% | -3% | -8% | · | · | ·
C[Si]1(C)N[Si](C)(C)N[Si](C)(C)N1 | 11%[201 µM] | · | · | · | -3%[201 µM] | · | · | · | ·
Cc1ccc(OCC(=O)Nc2ccc(N3CCN(C(=O)c4ccco4)CC3)cc2)cc1C | -3%[53 µM] | 7% | -11% | -10% | 0%[53 µM] | -10% | · | · | ·
C[C@@H](C1[C@@H](O)CC2C3C=CC4C[C@@H](O)CC[C@]4(C)[C@H]3CC[C@@]21C)[C@@H]1CCCCN1 (stereo partly specified) | 3% | -3% | · | 26% | -3% | i | · | · | ·
O=C(N/N=C/c1cn(Cc2cccc(F)c2)c2ccccc12)c1cc(O)cc(O)c1 | · | 1.5µM* | 20µM* | -1% | · | · | 5.4µM* | 24µM* | 2.2µM*
O=C(Nc1nncs1)c1cc(-c2ccco2)nc2ccccc12 | · | -30% | 32µM* | · | · | · | ? | -9% | ?
Cc1nc2c(cc1C(=O)N/N=C/c1ccc(O)c(O)c1)c(=O)n(C)c(=O)n2C | 3% | 0% | ? | -11% | 2% | -5% | ? | -4% | ?
NS(=O)(=O)c1cc(C(=O)NC2CCSc3ccccc32)ccc1Cl (stereo unspecified) | · | 0.12µM* | 0.84µM* | 8.9µM* | · | · | 0.54µM* | -21% | 0.27µM*
Cc1cccc(-c2nnc(C(C)Nc3cccc(C(=O)NC4CC4)c3)o2)c1 (stereo unspecified) | · | · | 7% | · | · | · | · | · | ·
O=C(NN1C(=O)/C(=C/c2ccc(O)cc2)SC1=S)c1ccccc1O | · | -19% | -14%[11.6 µM] | -10% | · | · | · | · | ·
N#C/C(=C/c1ccc(N2CCCCC2)o1)C(=O)Nc1ccc2ccccc2c1 | 2% | ? | ? | -12% | -5% | ? | ? | i | 22µM*
O=C1C=C(NCCc2cc(Br)c(O)c(Br)c2)C(=O)c2ncccc21 | · | · | 25µM* | · | · | · | 22µM* | ? | 19µM*
CN1c2ccccc2C(C)(C)C12C=Nc1c(ccc3ccccc13)O2 (stereo unspecified) | ? | -7% | ? | -10% | -24% | i | · | · | ·
COc1cc(NS(=O)(=O)c2ccc(NC(=S)NC(=O)c3sc4cc(F)ccc4c3Cl)cc2)nc(OC)n1 | 5% | 0% | ? | 4% | 9% | -7% | 22µM* | -21% | 24µM*
CCOC(=O)C(C)Oc1cccc2c(=O)n(CC(=O)Nc3ccc4c(c3)OCCO4)ccc12 (stereo unspecified) | 5% | 14% | -7% | -11% | -3% | -9% | · | · | ·
COCCN1C(=O)/C(=C/c2ccc(OCc3ccc(C(=O)O)cc3)c(OC)c2)SC1=Nc1ccccc1 | 0% | ? | ? | -13% | -1% | -3% | 27µM* | ? | 27µM*
CC1C=CC(C)C(C(=O)O)C1C(=O)O (stereo unspecified) | -12% | ? | ? | -13% | -5% | -2% | 14µM* | 38% | 4.8µM*
CCc1ccc(C(=O)NNC(=O)OC)cc1 | -10% | 3% | 3% | -2% | 0% | 2% | · | · | ·
COc1cccc(NC(=O)Cc2ccccc2)c1 | 0% | -1% | 7% | 2% | -6% | -1% | · | · | ·
COc1ccc(OC)c(-c2nnc3n(CCc4ccccc4)c(=O)c4ccccc4n23)c1 | -4% | · | · | -7% | -1% | · | · | · | ·
O=C(O)CSc1cc(NS(=O)(=O)c2ccc(Cl)cc2)c2ccccc2c1O | · | 60% | 13µM* | 25µM* | · | · | ? | -12% | ?
O=C1c2cccc(O)c2C(=O)c2c(O)cccc21 | -6% | 2% | · | -11% | -1% | -1% | · | · | ·
CCOCCn1c(N2CCCN(C)CC2)nc2ccccc21 | · | · | · | 2% | · | · | · | · | ·
Cc1cc(OCC(=O)Nc2ccc(N3CCN(C(=O)c4ccco4)CC3)cc2)cc(C)c1Cl | -1% | -1% | ? | -13% | 1% | -3% | ? | -10% | 5.4µM*
CCCCCCNC(=O)c1cc(-c2ccco2)nc2ccccc12 | -13% | 10% | 40µM* | -12% | -5% | i | ? | -23% | 17µM*
SMILES | TRb-SRC2 inh | APE1 inh | WRN helicase inh-1 | BLM helicase inh-1 | TexasRed fluor | RECQ1 helicase | WRN helicase inh-2 | TO displacement | BLM helicase inh-2
O=C(CCCN1C(=O)/C(=C\c2ccco2)SC1=S)Nc1ccc(O)cc1C(=O)O | · | ? | 16µM* | 40% | · | · | 7.6µM* | ? | 22µM*
NC(=O)C1CCN(c2nc(-c3ccc(Cl)cc3)cs2)CC1 | · | 5% | · | · | · | · | · | · | ·
CC1=C(C)CS(=O)N(S(=O)(=O)c2ccc(Cl)cc2)C1 (stereo unspecified) | -11% | -7% | 13µM* | -9% | -3% | -4% | -30% | 2% | ?
COc1cc(/C=C2\SC(=S)N(N(C)c3ccccc3)C2=O)ccc1O | ? | 4% | ? | -6% | 21% | 13% | 14µM* | ? | 15µM*
CC(=O)OCCCNc1cc(Sc2ccc(C)cc2)c2nonc2c1[N+](=O)[O-] | -4% | 4% | 40µM* | -1% | 4% | 0% | -21% | -9% | -15%
COc1cc(/C=N/NC(=O)c2ccc3c(c2)OCCO3)c(Br)c(Br)c1O | · | 42% | ? | -11% | · | · | ? | -24% | ?
COC(=O)c1ccccc1C(=O)O | 5%[201 µM] | · | · | · | 0%[201 µM] | · | · | · | ·
COc1ccc(C(=O)c2cn(CC(=O)Nc3ccc4c(c3)OCCO4)c3ccc(OC)cc3c2=O)cc1 | 4% | · | · | 10µM* | -2% | · | 12µM* | 7.6µM* | 7.6µM*
Cc1cccc2sc(NC(=O)C3CCN(S(=O)(=O)c4cc([N+](=O)[O-])ccc4Cl)CC3)nc12 | -14% | 1% | ? | -4% | 1% | -3% | ? | ? | 7.6µM*
COc1ccc(S(=O)(=O)Nc2cc(Sc3ncn[nH]3)c(O)c3ccccc23)cc1 | ? | ? | 9.5µM* | ? | -20% | -7% | 24µM* | -14% | ?
